# Screens (PubChem)
# TDP1 cell noCPT = qHTS for Inhibitors of human tyrosyl-DNA phosphodiesterase 1 (TDP1): qHTS in cells in absence of CPT; DT40 Tdp1-/- hTDP1 cells, no CPT, ATP luminescence, 48 h; Potency, µM (top dose mostly 46.2 µM), without a hit: top-dose activity change, negative = growth inhibition, most hits filed as inhibitors; 420,000 tested, 15% active; note: potency is the fitted concentration of half-maximal effect; % is set by controls: 0 for no effect and ±100 for the full control effect; nearly all actives have a fitted effect of over 55% in size
#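 Luminescent ATP content (CellTiter-Glo) served as the growth readout. Knockout chicken DT40 cells expressing human TDP1 were exposed to compounds without camptothecin for a minimum 48 hr at 37 °C.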
# IL1B secr inh = blocks inflammasome-driven IL-1 beta release. activity change, % at 57.5 µM. 360,000 tested, 4.7% active. THP-1 LPS/ATP IL-1B secretion, AlphaLISA, 16 h; stronger effect = lower value; in the data active = activity change below about -50%; inconclusive = mostly about -30% to -49%; note: % is set by controls: 0 for no effect and ±100 for the full control effect
#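 THP-1 cells pretreated 1 hr with compounds (up to 57.5 uM final), then stimulated with LPS (250 ng/mL final) plus ATP (1.25 mM final); secreted IL-1B measured by AlphaLISA after 16 hr, decreased signal indicating inhibition.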
# DT40 TDP1 CPT = DT40-hTDP1 cell growth loss with CPT. chicken DT40 Tdp1-/-;hTDP1 cells + 20 nM CPT, ATP luminescence, 48 h. Potency, µM (top dose mostly 46.2 µM), for inactives: at the top dose activity change, negative = growth inhibition, most hits filed as inhibitors. 420,000 tested, 12% active. AID 686979; note: potency is the fitted concentration of half-maximal effect; % is set by controls: 0 for no effect and ±100 for the full control effect; nearly all actives have a fitted effect of over 55% in size
#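 Chicken DT40 Tdp1-/- cells complemented with human TDP1, 400 cells/well, exposed to compounds plus 20 nM camptothecin for at least 48 h at 37 C; viability read as ATP content by CellTiter-Glo luminescence.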
# HepG2 tox = kills HepG2 cells in TGF-b inhibitor counter-screen. HepG2 CAGA-GFP viability, ATP luminescence, 18 h. Potency, µM (top dose mostly 46.1 µM), for the others: at the highest dose activity change, negative = cytotoxicity, most hits filed as cytotoxic. 410,000 tested, 0.76% active. AID 588856; note: potency is the fitted concentration of half-maximal effect
#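 HepG2 CAGA-GFP cells (1000/well, DMEM with 1% FBS) received compound, then TGF-beta at 500 pg/mL final, and were incubated 18 hours at 37 degrees C. Viability was read by CellTiter-Glo luminescence. Media-only wells were set as complete cell-killing and DMSO as no toxicity.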
# TGFb inhibitor = TGF-b pathway inhibition; HepG2 CAGA-GFP TGF-b/SMAD3 reporter, GFP fluorescence, 18 h; TGF-beta stimulated, 500 pg/mL final; Potency, µM (highest dose often 46.1 µM), for the others: top-dose activity, negative = inhibition, usual class: inhibitors; 410,000 tested, 1.2% active; AID 588855; note: potency is the fitted concentration of half-maximal effect; % is set by controls: 0 for no effect and ±100 for the full control effect; nearly all actives have a fitted effect of over 65% in size
#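 Smad-responsive CAGA-GFP expression was quantified in HEPG2 cells exposed to compounds and 500 pg/mL final TGF-beta for 18 h at 37 degrees C; unstimulated wells defined full inhibition.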
# TDP1 block = TDP1 (human) enzyme inhibition; Q9NUW8; recombinant TDP1, AlphaScreen DNA substrate cleavage; Potency, µM (titrated, usually from 130 µM), inactives show at the highest dose activity change, negative = inhibition, usual class: inhibitors; 350,000 tested, 0.28% active; note: potency is the fitted concentration of half-maximal effect; % is set by controls: 0 for no effect and ±100 for the full control effect; nearly all actives have a fitted effect of over 40% in size
# Target sequence (Q9NUW8 whole entry, looked up): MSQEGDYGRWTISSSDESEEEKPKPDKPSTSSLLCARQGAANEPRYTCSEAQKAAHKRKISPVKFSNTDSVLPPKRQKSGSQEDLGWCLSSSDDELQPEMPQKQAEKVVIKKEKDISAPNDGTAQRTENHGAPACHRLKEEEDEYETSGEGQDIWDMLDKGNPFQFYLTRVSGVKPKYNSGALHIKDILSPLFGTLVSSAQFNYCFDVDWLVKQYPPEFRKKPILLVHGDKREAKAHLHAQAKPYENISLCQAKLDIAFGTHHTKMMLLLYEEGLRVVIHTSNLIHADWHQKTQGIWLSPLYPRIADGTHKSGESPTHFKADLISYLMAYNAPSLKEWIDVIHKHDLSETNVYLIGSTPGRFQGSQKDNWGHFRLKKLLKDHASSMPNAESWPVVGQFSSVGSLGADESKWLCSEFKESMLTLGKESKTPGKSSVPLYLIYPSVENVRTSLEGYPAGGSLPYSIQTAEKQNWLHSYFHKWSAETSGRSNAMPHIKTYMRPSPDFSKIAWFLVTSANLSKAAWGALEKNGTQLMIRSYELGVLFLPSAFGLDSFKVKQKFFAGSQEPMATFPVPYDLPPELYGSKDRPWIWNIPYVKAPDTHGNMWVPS
#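 Compounds were preincubated with Tdp1 (1 nM final) for 15 min at room temperature before substrate (15 nM final) started a 5 min reaction; beads (10 ug/ml final) were then added for 10 min before AlphaScreen detection.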
# An asterisk follows results filed as active; i = inactive; ? = inconclusive; / = no result shown. Shown are actives, neighbours in structure and some others; about 19% of the full set was active somewhere. Unless noted, calls come from the whole dose curve; as a rule, active = well fitted curve in the direction sought with a large enough effect; inconclusive = small, poorly fitted or top-dose-only effect, or another doubt; inactive = no such curve, though single readings can be large; an effect the other way counts as inactive or inconclusive.
SMILES,TDP1 cell noCPT,IL1B secr inh,DT40 TDP1 CPT,HepG2 tox,TGFb inhibitor,TDP1 block
Cc1ccc(NC(=O)CCC(=O)N2CCSc3ccccc32)cc1,?,/,16µM*,-24%,?,8%
O=C(NNC(=O)c1ccc(NC(=O)c2ccccc2)cc1)c1ccc(F)cc1,11%,1,30%,0%,5%,/
O=C(Nc1ccc(-c2csc(Nc3ccccc3)n2)cc1)c1ccccc1,21µM*,35,26µM*,-40%,-18%,/
Cc1ccc(/C=C/c2nc3ccccc3c(=O)n2CCc2ccccc2)cc1,16µM*,-20,?,4%,-7%,-1%
CCN(CC(=O)Nc1ccc2c(c1)CCC2)Cc1nc2ccccc2c(=O)[nH]1,8.2µM*,4,3.7µM*,-33%,12%,8%
Cc1ccc(C)c(Cn2c(=O)n(-c3ccccc3)c(=O)c3c4c(sc32)CCCC4)c1,-6%,/,?,0%,10%,2%
Cc1cccc(C(=O)O/N=C(\N)c2ccc(Cl)cc2)c1,-6%,16,-11%,-20%,0%,/
Cc1cccc(N(Cc2ccccc2)C(=O)c2ccc(C)c(S(=O)(=O)N3CCOCC3)c2)c1,13µM*,0,16µM*,-17%,-29%,0%
COc1cc(CN(C)CCc2ccccc2)ccc1OCc1ccccc1,26µM*,?,?,-48%,8%,4%
COc1ccc(-c2n[nH]c(=S)n2/N=C/C=C/c2ccccc2OC)cc1,?,0,?,3%,-7%,-13%
CCOc1cccc2sc(NC(=O)c3ccc(S(=O)(=O)N4CCCCC4)cc3)nc12,-6%,/,?,-3%,-5%,5%
Cc1oc(-c2ccc(Cl)cc2)nc1CS(=O)CC(=O)NCc1ccc(Cl)cc1 (centres undefined),?,/,?,-6%,?,7%
COCCn1c(C)cc(O)c(C(c2ccccc2)N2CCN(c3ccccc3F)CC2)c1=O (centres undefined),-1%,/,-11%,3%,27%,-3%
N#Cc1cc(C#N)c(SCC(=O)N2CC(=O)Nc3ccccc32)nc1N,21µM*,-18,21µM*,0%,34%,-6%
Cc1cccc2c1-c1sc(C(=O)NCCc3ccc(Cl)cc3)cc1CO2,7.3µM*,/,13µM*,-11%,16%,-5%
Cc1cccc(NC2=Nc3ccccc3N3C2=Nc2c(c(C)nn2-c2ccccc2)C3c2ccc(O)c(O)c2)c1 (centres undefined),?,-15,?,-99%,?,-4%
COc1ccc(CN(C)C(=O)c2cnc(C)cn2)c(OC)c1OC,?,41,-24%,-10%,6%,/
CN(Cc1ccccc1)C(=O)CNC(=O)C12CC3CC(CC(C3)C1)C2,-13%,9,-19%,-11%,-5%,0%
CCOC(=O)c1c(OCC)[nH]c2c1cc(O)c1ccccc12,18µM*,-18,16µM*,-34%,?,6%
CC(OC(=O)c1cccc(-n2cnnn2)c1)C(=O)Nc1ccc(F)cc1Cl (centres undefined),?,12,2%,13%,-6%,-3%
Cc1ccnc(NC(=O)/C=C/c2cccs2)c1,12µM*,-98*,?,-26%,-24%,4%
Cc1ccc(NC(=O)C(NS(=O)(=O)c2ccc3c(c2)CCC(=O)N3)c2ccccc2)cc1C (centres undefined),13µM*,/,?,-23%,?,9%
Cc1ccc(-n2nnnc2SC(C)C(N)=O)c(C)c1 (centres undefined),-16%,-17,-11%,-7%,18%,0%
CCc1ccccc1NC(=O)c1ccc(Cn2nc(N3CCN(c4ccccc4)CC3)ccc2=O)o1,12µM*,/,15µM*,-30%,?,0%
CCc1ccc2[nH]c(=O)c(CN(Cc3ccccc3)C(=O)Nc3ccccc3OC)cc2c1,?,-59*,?,-24%,-23%,3%
